Records with an inconclusive call do not appear. Activity calls are given as the source filed them. Unless noted, calls follow the shape of the dose curve; as a rule, active = well fitted curve in the direction sought with a large enough effect in the repeat runs; inconclusive = weak or mixed curves; inactive = no such curve, though single readings can be large; an effect the other way counts as inactive or inconclusive.

Experiment [1] can be described thus: qHTS assay to identify small molecule antagonists of the androgen receptor (AR) signaling pathway using the MDA cell line in the presence of 0.5 nM R1881 - cell viability counter screen (AID 1259242). Also: nearly all actives have a fitted effect of over 45% in size. An outline of the steps: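 Live-cell protease activity was measured by CellTiter-Fluor fluorescence after 30 min. Before that, MDA-kb2 MMTV-luciferase cells had 16 hr at 37C without CO2, exposed to test compounds and 0.5 nM R1881 final.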
(In general: In qHTS, concentration-response curves come from the screen itself.)

Experiment [2] concerns the target Estrogen receptor (Homo sapiens) (UniProt P03372). Nature of the experiment: qHTS assay to identify small molecule antagonists of the estrogen receptor alpha (ER-alpha) signaling pathway using the BG1 cell line in the presence of 0.1 nM 17-beta-estradiol (AID 1259244). Also: nearly all actives have a fitted effect of over 50% in size. Also: potency is read from the fitted curve at half-maximal effect. An outline of the steps: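 Luciferase luminescence (ONE-Glo, 30 min at room temperature) was read after 22 hr at 37C exposure to compounds plus 17beta-estradiol at 0.1 nM final. Cells were VM7Luc4E2 with endogenous ER-alpha and an ERE-driven luciferase, pre-cultured 5 days in hormone-depleted medium.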

Experiment [3] is described as follows: qHTS assay to identify small molecule HDAC inhibitors (AID 1259364). Also: top concentration of the series differs between compounds; nearly all actives have a fitted effect of over 45% in size. An outline of the steps:
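Luminescence read after 30 min room-temperature HDAC-Glo incubation measures cellular class I/II HDAC activity. Compounds were applied for 2 hr at 37 C to HCT-116 wild-type cells seeded the day before.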

Experiment [4] can be described thus: qHTS assay to identify small molecule HDAC inhibitors - cell viability counter screen (AID 1259365). Also: series mostly up to about 92 µM; nearly all actives have a fitted effect of over 50% in size. In outline:
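Luminescence from CellTiter-Glo, developed 30min at room temperature, reports viability of wild-type HCT-116 cells treated 2hr with compounds at 37 C and 5% CO2 after overnight plating.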

Experiment [5] is described as follows: qHTS assay to identify small molecule agonists of the sonic hedgehog signaling (Shh) pathway - cell viability counter screen (AID 1259366). Also: nearly all actives have a fitted effect of over 50% in size. Also: potency is read from the fitted curve at half-maximal effect. In outline:
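Cytotoxicity counter screen run in the same wells as the Shh reporter assay. NIH/3T3 cells carrying a Gli1 response element–driven luciferase were treated with DMSO-dissolved compounds for 24hr, and live-cell protease activity was measured with CellTiter-Fluor.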

A short description of experiment [6]: qHTS assay to identify small molecule agonists of the sonic hedgehog signaling (Shh) pathway (AID 1259368; calls by dose curve; also: nearly all actives have a fitted effect of over 15% in size; also: potency is read from the fitted curve at half-maximal effect). In outline:
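Luminescence was read after 30 min at room temperature with luciferase reagent. Before that, 3T3Gli1-Luc cells (NIH/3T3 clone, stable Gli1-Luc reporter; 2,000/well) were exposed to compounds for 24 hr at 37C, 5% CO2, compounds being added 4 hr post-plating.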

The nature of experiment [7]: qHTS assay to identify small molecule antagonists of the sonic hedgehog signaling (Shh) pathway (AID 1259369; calls by dose curve; also: nearly all actives have a fitted effect of over 45% in size; also: potency is read from the fitted curve at half-maximal effect). An outline of the steps: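 Antagonist mode: compound added to 3T3 Gli1-Luc cells followed by conditioned-medium stimulation, 24 h at 37 C, 5% CO2. Inhibition taken as loss of Gli1-driven luciferase luminescence.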
The nature of experiment [8]: qHTS assay to identify small molecule antagonists of the sonic hedgehog signaling (Shh) pathway - cell viability counter screen (AID 1259367). Also: nearly all actives have a fitted effect of over 55% in size. In outline:
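CellTiter-Fluor signal in conditioned medium-stimulated 3T3 Gli1-Luc cells, 23 hr compound exposure, 37C.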

Experiment [9] in a line: qHTS assay to identify small molecule phospholipidosis (PLD) inducers (AID 1259344; active = well fitted curve in the direction sought with a large enough effect; an effect the other way counts as inactive or inconclusive). An outline of the steps: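 Accumulated phospholipid, stained red by LipidTOX during 24 h compound treatment of HepG2 cells at 37 C, is quantified from images as pit number and intensity, normalised per cell using Hoechst-stained nuclei.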

Chain of Estrogen receptor (Homo sapiens) (P03372 whole entry, looked up): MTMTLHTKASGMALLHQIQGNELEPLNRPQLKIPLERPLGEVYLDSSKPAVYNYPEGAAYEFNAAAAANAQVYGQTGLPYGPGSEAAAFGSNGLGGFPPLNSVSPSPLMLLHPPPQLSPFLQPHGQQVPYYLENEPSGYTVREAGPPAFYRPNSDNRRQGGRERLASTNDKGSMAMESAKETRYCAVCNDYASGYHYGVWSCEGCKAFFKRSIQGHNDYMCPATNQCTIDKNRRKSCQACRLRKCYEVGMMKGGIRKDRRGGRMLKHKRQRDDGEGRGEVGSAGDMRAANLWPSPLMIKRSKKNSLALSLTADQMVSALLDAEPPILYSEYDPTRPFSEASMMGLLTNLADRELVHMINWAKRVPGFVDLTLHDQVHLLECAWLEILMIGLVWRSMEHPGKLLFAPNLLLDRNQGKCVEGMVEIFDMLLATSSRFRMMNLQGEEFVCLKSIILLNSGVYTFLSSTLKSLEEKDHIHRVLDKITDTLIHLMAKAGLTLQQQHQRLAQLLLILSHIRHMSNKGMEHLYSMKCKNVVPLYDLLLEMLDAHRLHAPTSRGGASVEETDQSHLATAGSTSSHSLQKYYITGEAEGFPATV

Take `ClCc1ccccc1`: the Potency result in [1], in experiment [2], in experiment [3], in experiment [4], in experiment [5] and in [6] was “inactive” throughout. Further, the Potency result in experiment [7] is “inactive”.

`O=C=Nc1ccc(Cl)cc1`: the Potency result in experiment [1], in experiment [2], in experiment [4], in experiment [5] and in [6] was “inactive” throughout.

Regarding `C=CC(=O)OCC(C)O` (centres undefined), the Potency result in experiment [1], in experiment [2], in experiment [3], in experiment [4], in experiment [8] and in [6] was “inactive” throughout. Moreover, the Potency entry in [7] was “inactive”.

For `CC1(C)CCC(Cc2ccc(Cl)cc2)C1(O)Cn1cncn1` (centres undefined), the Potency entry in [1], in experiment [3], in [5], in experiment [8] and in [6] was “inactive” throughout. Further, the results for the Potency in experiment [2] and in [7] were 61.1 µM (active) and 27.3 µM (active), respectively.

On to `CN1[C@@H]2CC[C@H]1CC(OC(=O)c1cc(Cl)cc(Cl)c1)C2` (some centres undefined), for which the Potency entry in [1], in experiment [2], in [3], in [4] and in experiment [6] was “inactive” throughout.

`CCN(C)N=O`: the Potency result in experiment [1], in [2], in experiment [3], in experiment [5], in experiment [8] and in experiment [6] was “inactive” throughout. Besides, in [7], the Potency result is “inactive”.

Consider `CN(C)c1ccc(N(C)C)cc1`, for which the Potency result in [1], in experiment [4], in [8] and in [7] was “inactive” throughout. Besides, the results for the Potency in experiment [2], in experiment [5] and in experiment [6] were 30.7 µM (active), 24.4 µM (active) and 24.4 µM (active), respectively.

As for `CCOc1ccc(C(C)(C)COCc2cccc(Oc3ccccc3)c2)cc1`, the Potency entry in [1], in experiment [2], in experiment [3], in experiment [8] and in [7] was “inactive” throughout.

With `CC(O)(CS(=O)(=O)c1ccc(F)cc1)C(=O)Nc1ccc(C#N)c(C(F)(F)F)c1` (centres undefined), the Potency result in experiment [1], in experiment [3], in experiment [4], in [5], in experiment [8] and in experiment [6] was “inactive” throughout. In addition, in experiment [9], the call was inactive.

Consider `COc1ccc(-c2ccccc2)cc1NNC(=O)OC(C)C`, for which the Potency entry in [1], in experiment [3] and in experiment [5] was “inactive” in each case. The Potency in experiment [2] was 71.5 µM (active).

With `CC(C)(OO)c1ccccc1`, the Potency result in [1], in experiment [2], in [3], in experiment [5], in experiment [8] and in experiment [6] was “inactive” throughout.

As for `c1ccc(CN2CCNCC2)cc1`, the Potency result in experiment [1], in experiment [3], in [4], in experiment [5], in experiment [8] and in [6] was “inactive” each time. Besides, in experiment [7], the Potency result is “inactive”. Further, the result in experiment [9] was inactive.

Consider `C=CCN1CC[C@]23c4c5ccc(O)c4O[C@H]2C(=O)CC[C@@]3(O)[C@H]1C5`, for which the Potency entry in experiment [1], in [3], in [4], in experiment [5], in experiment [8] and in experiment [6] was “inactive” each time. The Potency entry in [7] is “inactive”. In experiment [9], the molecule was called inactive.

As to `O=C1c2ccccc2C(=O)C1C(=O)C(c1ccccc1)c1ccccc1`, the Potency entry in [1], in [3], in [4], in experiment [5], in experiment [8] and in [6] was “inactive” in each case. For the same molecule, the Potency result in experiment [7] was “inactive”. Moreover, the molecule was called inactive in experiment [9].

As for `CCCN(CCC)c1c([N+](=O)[O-])cc(S(C)(=O)=O)cc1[N+](=O)[O-]`, the Potency result in experiment [1], in experiment [2], in experiment [3], in experiment [5] and in [8] was “inactive” each time.

Regarding `Cc1cc(=O)[nH]o1`, the Potency result in experiment [1], in experiment [2], in experiment [3], in experiment [5], in [8] and in experiment [7] was “inactive” throughout.

In the case of `O=C1C(=O)c2cccc3cccc1c23`, the Potency result in experiment [1], in experiment [3], in [4] and in experiment [5] was “inactive” throughout. For the same molecule, the Potency is 54.4 µM (active) in [2] and 4.32 µM (active) in experiment [7].

With `O=[N+]([O-])c1ccccc1CCl`, the Potency result in experiment [1], in experiment [2], in experiment [3], in experiment [5], in experiment [8] and in experiment [6] was “inactive” each time. Further, in [7], the Potency entry was “inactive”.

Take `O=C1CN=C(c2ccccc2)c2cc(Cl)ccc2N1CC1CC1`: the Potency entry in experiment [1], in [3], in [4], in experiment [5], in [8] and in experiment [6] was “inactive” in each case. In addition, the outcome in experiment [9] was inactive. In addition, in experiment [7], the Potency was 51 µM (active).

As to `CC(=O)CCC(C)=O`, the Potency entry in experiment [1], in [2], in experiment [3], in [5], in [8] and in [6] was “inactive” in each case. In addition, in experiment [7], the Potency entry was “inactive”.

`C[N+](C)(C)CCCl`: the Potency result in experiment [1], in experiment [2], in [3], in [5], in experiment [8] and in experiment [6] was “inactive” in each case. The Potency entry in [7] was “inactive”.

As for `Oc1ccc(Cl)c(Cl)c1Cl`, the Potency result in experiment [1], in experiment [3], in [4], in experiment [5], in experiment [8] and in experiment [6] was “inactive” each time. In addition, the Potency entry in experiment [7] was “inactive”.
